POLB inh: qHTS Assay for Inhibitors of DNA Polymerase Beta. P06746. Pol beta primer extension/strand displacement, fluorescence kinetic. Potency, µM (highest dose often 114 µM), inactives show at the top dose activity change, negative = inhibition, usual class: inhibitors. 340,000 compounds, 1.3% hits. AID 485314, 2010; also: potency is read from the fitted curve at half-maximal effect; % is scaled to controls: 0 for no effect and ±100 for the full control effect
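Reaction started by 50 nM substrate onto compound-treated Pol beta (10 nM, 15 min preincubation, room temperature); plates read at 0 min and 10 min. Normalized concentration-effect data fitted by four-parameter Hill equation.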
Pol kappa inh-1: qHTS for Inhibitors of Polymerase Kappa. DNA polymerase kappa (Homo sapiens), Q9UBT6. purified Pol kappa, fluorescent DNA synthesis assay, 10 min. Potency, µM (doses to about 107 µM), inactives show top-dose activity, negative = inhibition, most hits filed as inhibitors. 400,000 compounds, 0.53% hits. AID 588579, 2011; also: potency is read from the fitted curve at half-maximal effect; % is scaled to controls: 0 for no effect and ±100 for the full control effect
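Activity was followed as the change in fluorescence between reads at 0 and 10 min after starting the reaction with 50 nM substrate. Beforehand, 10 nM polymerase had been preincubated with compound for 15 min at room temperature.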
GCN5L2 inh: qHTS Assay for Inhibitors of GCN5L2; GCN5L2 HAT assay, ThioGlo1 CoA-SH fluorescence; Histone acetyltransferase KAT2A (Homo sapiens), Q92830; Potency, µM (series often up to 58.9 µM), inactives show at the top dose activity change, negative = inhibition, usual class: inhibitors; 390,000 compounds, 0.21% hits; also: potency is read from the fitted curve at half-maximal effect; % is scaled to controls: 0 for no effect and ±100 for the full control effect
Target sequence (Q92830 whole entry, looked up): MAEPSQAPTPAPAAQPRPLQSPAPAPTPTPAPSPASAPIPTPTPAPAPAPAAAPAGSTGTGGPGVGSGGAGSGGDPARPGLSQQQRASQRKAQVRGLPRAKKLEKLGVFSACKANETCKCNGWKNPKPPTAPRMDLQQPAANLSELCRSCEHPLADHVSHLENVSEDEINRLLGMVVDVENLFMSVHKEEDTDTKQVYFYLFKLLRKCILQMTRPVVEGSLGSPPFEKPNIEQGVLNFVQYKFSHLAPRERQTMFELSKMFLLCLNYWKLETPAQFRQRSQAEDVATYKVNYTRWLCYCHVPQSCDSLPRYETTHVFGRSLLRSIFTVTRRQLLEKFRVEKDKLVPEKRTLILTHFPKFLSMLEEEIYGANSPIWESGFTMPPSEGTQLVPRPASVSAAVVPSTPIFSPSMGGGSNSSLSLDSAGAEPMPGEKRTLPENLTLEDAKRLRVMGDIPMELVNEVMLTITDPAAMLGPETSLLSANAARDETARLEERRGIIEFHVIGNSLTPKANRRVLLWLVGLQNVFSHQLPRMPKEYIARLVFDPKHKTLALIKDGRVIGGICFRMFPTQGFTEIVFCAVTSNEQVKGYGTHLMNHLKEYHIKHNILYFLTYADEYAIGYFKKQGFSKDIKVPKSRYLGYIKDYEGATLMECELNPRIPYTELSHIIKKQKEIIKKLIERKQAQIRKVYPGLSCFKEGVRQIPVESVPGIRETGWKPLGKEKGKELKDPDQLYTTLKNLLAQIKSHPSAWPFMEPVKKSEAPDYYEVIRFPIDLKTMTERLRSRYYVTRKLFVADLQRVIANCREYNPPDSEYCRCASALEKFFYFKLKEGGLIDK
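GCN5L2 (20nM final) in 50mM HEPES, 0.1mM EDTA pH 7.5, 0.01% Tween-20 was preincubated 15 min at room temperature with compound, then given ThioGlo1 (50uM), H3(1-25) peptide (75uM) and acetyl-CoA (70uM); CoA-thiol fluorescence (Ex340/Em540) was read at 0 and 20 min.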
Pol iota inh: qHTS for Inhibitors of Polymerase Iota; DNA polymerase iota (Homo sapiens), Q9UNA4; Pol iota fluorescent replication assay, 10 min; Potency, µM (doses to about 115 µM), for the others: top-dose activity, negative = inhibition, usual class: inhibitors; 390,000 compounds, 1% hits; AID 588590, 2011; also: potency is read from the fitted curve at half-maximal effect
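Fluorescent replication assay read twice, at 0 min and 10 min after adding 50 nM (final) substrate. Enzyme (10 nM) and compounds were first incubated 15 min at room temperature; enzyme-free buffer wells were negative controls.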
GLS inhibitor: qHTS for Inhibitors of Glutaminase (GLS); Potency, µM (titrated, usually from 45.5 µM), inactives show top-dose activity change, negative = inhibition, hits mostly inhibitors; GLS enzymatic activity, qHTS titration; 410,000 compounds, 0.21% hits; also: potency is read from the fitted curve at half-maximal effect; % is scaled to controls: 0 for no effect and ±100 for the full control effect
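Human kidney-isoform GLS in 45 mM KH2PO4 pH 8.2, 0.02% Tween-20, with compound, started with 1mM L-Glutamine (added stock). Glutamate oxidase/HRP/Amplex red coupled fluorescence read at start and after 30 min at RT.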
Pol eta inh-1: qHTS for Inhibitors of Polymerase Eta; DNA polymerase eta (Homo sapiens), Q9Y253; recombinant Pol eta, fluorescent DNA replication assay; Potency, µM (series often up to 114 µM), for inactives: top-dose activity change, negative = inhibition, actives largely listed as inhibitors; 390,000 compounds, 1.2% hits; also: potency is read from the fitted curve at half-maximal effect; % is scaled to controls: 0 for no effect and ±100 for the full control effect
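Fluorescent replication assay: 50 nM final substrate added after a 15 min room-temperature compound preincubation with 10 nM enzyme. Signal taken at 0 min and again at 10 min.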
GALK inh confirm: Confirmation Assay for Inhibitors of Human Galactokinase (GALK); purified GALK, Kinase-Glo ATP depletion luminescence; AID 2015, 2009; 150 compounds, 70% hits; Potency, µM (titrated, usually from 115 µM), for the others: at the top dose activity, negative = inhibition, most hits filed as inhibitors; shares compounds with Pol eta inh-1
GALK redox cs: Confirmatory Assay for Inhibitors of Human Galactokinase (GALK): Phenol-HRP redox assay counterscreen | shares compounds with Pol eta inh-1 | Phenol red-HRP H2O2 redox cycling, absorbance 600 nm | Potency, µM (doses to about 115 µM), for the others: at the top dose activity change, negative = H2O2 signal, hits mostly inhibitors | AID 2035, 2009 | 150 compounds, 40% hits
HEK293 tox: Secondary Assay for Inhibitors of Human Galactokinase (GALK): HEK-293 Cell Viability Assay; shares compounds with Pol eta inh-1; HEK-293 viability, ATP luminescence (CellTiter-Glo), 24/48 h; Potency, µM (titrated, usually from 46.1 µM), without a hit: at the top dose activity change, negative = cytotoxicity, actives largely listed as inhibitors; 170 compounds, 10% hits; AID 2547, 2010; also: potency is read from the fitted curve at half-maximal effect; % is scaled to controls: 0 for no effect and ±100 for the full control effect
Pol kappa inh-2: qHTS for Inhibitors of Polymerase Kappa: Confirmatory Assay for Cherry-picked Compounds; shares compounds with Pol eta inh-1; AID 720501, 2013; Potency, µM, usual class: inhibitors; 920 compounds, 76% hits; purified Pol-kappa, fluorescent strand-displacement substrate; also: potency is read from the fitted curve at half-maximal effect
Pol eta inh-2: qHTS for Inhibitors of Polymerase Eta: Confirmatory Assay for Cherry-picked Compounds | shares compounds with Pol eta inh-1 | Pol eta primer extension, TAMRA/BHQ fluorescence, 10 min | Potency, µM, hits mostly inhibitors | 2,600 compounds, 64% hits; also: potency is read from the fitted curve at half-maximal effect
* hit, by the source's call; ! = not active in a repeat; [ ] = another dose, or the depositor's remark. Most compounds without a hit are left out; they make up all but 2.4% or so of the library. Calls follow the shape of the dose curve; as a rule, active = well fitted curve in the direction sought with a large enough effect; inconclusive = small, poorly fitted or top-dose-only effect, or another doubt; inactive = no such curve, though single readings can be large; an effect the other way counts as inactive or inconclusive.

`O=C(NC(Cc1ccccc1)C(=O)O)/C(=C/c1ccco1)NC(=O)c1cccc(Br)c1` (stereo not given) gave POLB inh inconclusive, Pol kappa inh-1 inconclusive, GCN5L2 inh -5.8%, Pol iota inh inconclusive, GLS inhibitor 17.8µM*, Pol eta inh-1 20µM*, Pol kappa inh-2 18.9* and Pol eta inh-2 53.6*.
O=C1CN(C(=O)COC(=O)c2ccc([N+](=O)[O-])s2)c2ccccc2N1 was read as Pol kappa inh-1 -10.6%, GCN5L2 inh 0.6%, Pol iota inh inconclusive, GLS inhibitor 4.1%, Pol eta inh-1 22.4µM* and Pol eta inh-2 inconclusive.
Cc1ccc(OCCC(=O)O)cc1 was read as POLB inh -1.0%, Pol kappa inh-1 inconclusive, GCN5L2 inh -0.8%, Pol iota inh inconclusive, GLS inhibitor 0.0%, Pol eta inh-1 56.2µM* and Pol eta inh-2 inconclusive.
For O=C(NCC1CCCO1)c1cc(-c2ccco2)nc2ccccc12 (stereo not given) the results were POLB inh 44.7µM*, Pol kappa inh-1 inconclusive, GCN5L2 inh inconclusive, Pol iota inh inconclusive, GLS inhibitor inconclusive, Pol eta inh-1 15.8µM* and Pol eta inh-2 84.9*.
O=C(NNc1cc(N2CCOCC2)nc(N2CCOCC2)n1)c1ccc([N+](=O)[O-])cc1 was read as POLB inh 14.7%, Pol kappa inh-1 -3.9%, GCN5L2 inh 9.0%, Pol iota inh 6.31µM*, GLS inhibitor 17.9%, Pol eta inh-1 89.1µM*, GALK inh confirm 23.7µM*, GALK redox cs 4.21µM* and HEK293 tox -12.0%.
For COc1cccc(NCc2nnc(SC(C(=O)N(C)C)c3ccccc3)n2C2CCCCC2)c1 (stereo not given) the results were Pol kappa inh-1 -12.0% and Pol iota inh 1.3%.
Screening CCCCNC(=O)c1cc2c(=O)n3cccc(C)c3nc2s1 returned POLB inh 19.5%, Pol kappa inh-1 -2.1%, GCN5L2 inh -4.8%, Pol iota inh 24.8%, GLS inhibitor 14.4% and Pol eta inh-1 -1.6%.
`N#C/C(=C\c1ccc(Sc2nc3ccccc3[nH]2)o1)c1ccccc1` gave POLB inh -1.3%, Pol kappa inh-1 -5.6%, GCN5L2 inh -23.7%, Pol iota inh -0.8%, GLS inhibitor 9.4% and Pol eta inh-1 inconclusive.
`COc1ccccc1C1N=C(Nc2nc3ccccc3o2)NC2=C1C(=O)CC(C)(C)C2` (stereo not given) gave Pol kappa inh-1 -17.6%, Pol iota inh 28.7% and HEK293 tox -28.4%.
For COCCNC(=O)c1ccccc1NC(=O)Nc1ccccc1 the results were POLB inh 10.3%, Pol kappa inh-1 -1.1%, GCN5L2 inh 1.3%, Pol iota inh 46.8%, GLS inhibitor -1.3% and Pol eta inh-1 -17.4%.
Screening CCN(CC)c1ccc(/C=C/c2ccccn2)cc1 returned Pol kappa inh-1 -22.5% and Pol iota inh inconclusive.
Cc1ccn2c(=O)nc(SCC(=O)NC3CCCC3)nc2c1 was read as Pol kappa inh-1 -4.4%, GCN5L2 inh -4.5%, Pol iota inh inconclusive, GLS inhibitor 6.9%, Pol eta inh-1 22.4µM* and Pol eta inh-2 75.7*.
C=C1C[C@@]23CC[C@H]4[C@@](C)(CCC[C@@]4(C)C(=O)O)[C@@H]2CC[C@]1(O)C3 was read as Pol kappa inh-1 -2.5%[60.1 µM] and GCN5L2 inh -6.5%.
Screening NC[C@@H]1O[C@@H](O[C@H]2[C@H](O)[C@@H](O[C@@H]3O[C@@H](CO)[C@H](O)[C@@H](N)[C@@H]3O)[C@H](N)C[C@@H]2N)[C@@H](O)[C@H](O)[C@H]1O returned Pol kappa inh-1 -4.8%[60.1 µM] and GCN5L2 inh 22.3%.
`O=C(Nc1nncs1)c1cc(-c2ccco2)nc2ccccc12` gave Pol kappa inh-1 inconclusive, GCN5L2 inh -12.2%, Pol iota inh inconclusive, GLS inhibitor 29.2%, Pol eta inh-1 14.1µM*, Pol kappa inh-2 inconclusive and Pol eta inh-2 75.7*.
Screening CCOCCOC(=O)c1ccc(NC(=O)/C=C/c2ccc(OC)c(OC)c2)cc1 returned POLB inh 4.5%, Pol kappa inh-1 -16.7%, GCN5L2 inh inconclusive, Pol iota inh -12.4%, GLS inhibitor -0.8% and Pol eta inh-1 -12.2%.
`COc1cccc(Nc2ncc3ncc(=O)n(C[C@H]4CCCO4)c3n2)c1` gave Pol kappa inh-1 -1.3%[60.1 µM] and GCN5L2 inh -17.4%.
Screening Cc1ccc(N2NC(=O)/C(=C/c3ccc(-c4ccc(Cl)c(C(=O)O)c4)o3)C2=O)cc1 returned POLB inh 31.6µM*, Pol kappa inh-1 inconclusive, GCN5L2 inh -1.9%, Pol iota inh inconclusive, GLS inhibitor inconclusive, Pol eta inh-1 22.4µM* and Pol eta inh-2 60.1*.

From PubChem
